# APEX1 inh – blocks human APE1 abasic DNA cleavage | actives 0.35% (n = 350,000) | Potency, µM (top dose mostly 65.8 µM), most hits filed as inhibitors | AID 2517 | recombinant APE1, TAMRA/BHQ-2 abasic DNA cleavage fluorescence | P27695; further: nearly all actives have a fitted effect of over 55% in size
# Target sequence (P27695 whole entry, looked up): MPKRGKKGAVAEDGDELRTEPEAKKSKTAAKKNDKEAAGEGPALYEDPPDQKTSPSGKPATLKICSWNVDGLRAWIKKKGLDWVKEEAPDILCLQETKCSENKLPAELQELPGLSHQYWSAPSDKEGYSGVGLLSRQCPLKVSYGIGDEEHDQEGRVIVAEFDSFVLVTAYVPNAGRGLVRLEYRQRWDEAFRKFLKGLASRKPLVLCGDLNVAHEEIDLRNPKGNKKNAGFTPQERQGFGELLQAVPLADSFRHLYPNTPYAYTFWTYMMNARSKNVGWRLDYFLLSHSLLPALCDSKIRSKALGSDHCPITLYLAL
#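 APE1 at 0.75 nM preincubated 15 min at room temperature with compound. Reaction then started with 50 nM double-stranded THF-abasic substrate labelled with TAMRA/BHQ-2, and 525/598 nm fluorescence read kinetically. Activity taken as third-minus-first read difference, normalized to DMSO and NSC13755 controls.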
# Pol iota inh – DNA polymerase iota (human) inhibition. Potency, µM (series often up to 115 µM), usual class: inhibitors. Q9UNA4. actives 1% (n = 390,000). Pol iota fluorescent replication assay, 10 min
#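 Pol iota at 10 nM preincubated 15 min with compounds at room temperature; reaction started with fluorescent substrate, 50 nM final. Fluorescence read kinetically at 0 and 10 min; buffer-only wells as negative control.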
# Pol eta inh – blocks human DNA polymerase eta activity. Q9Y253. recombinant Pol eta, fluorescent DNA replication assay. Potency, µM (series often up to 114 µM), most hits filed as inhibitors. actives 1.2% (n = 390,000)
#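 Pol eta (10 nM) was preincubated with compounds for 15 min at room temperature, after which fluorescent replication substrate (50 nM final) was added to start the reaction. Fluorescence was read kinetically at 0 and 10 min.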
# POLK inh – blocks human DNA polymerase kappa activity | AID 588579 | purified Pol kappa, fluorescent DNA synthesis assay, 10 min | Potency, µM (series often up to 107 µM), actives largely listed as inhibitors | Q9UBT6 | actives 0.53% (n = 400,000)
#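 First, compounds were pin-transferred onto 10 nM Pol kappa. After 15 min at room temperature, substrate was added to 50 nM final. Fluorescence was then measured kinetically at 0 and 10 min.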
# POLB inh – DNA polymerase beta (human) inhibition | P06746 | Pol beta primer extension/strand displacement, fluorescence kinetic | Potency, µM (highest dose often 114 µM), actives largely listed as inhibitors | actives 1.3% (n = 340,000) | AID 485314
#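 Homogeneous kinetic assay of primer extension and strand displacement by 10 nM Pol beta, preincubated 15 min at room temperature with compound before 50 nM substrate (final) was added. Read at 0 and 10 min; four-parameter Hill fit.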
# L3MBTL1 block – L3MBTL1 (human) inhibition; Q9Y468; AlphaScreen L3MBTL1–H3K9me1 peptide binding; Potency, µM (highest dose often 57.1 µM), most hits filed as inhibitors; actives 0.66% (n = 230,000); further: nearly all actives have a fitted effect of over 60% in size
#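 Displacement of a biotinylated histone H3(1-15) peptide monomethylated at Lys9 (75 nM) from L3MBTL1 (50 nM) was measured by AlphaScreen after a 30 min room-temperature compound incubation; cefsulodin titration served as intraplate control.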
# Hits are given with their value; n = inactive; u = inconclusive; x = not tested or not shown; [ ] = remark or other dose. Hits are enriched below; roughly 2.5% of the tested compounds scored in any of these assays. The call rests on the fitted dose curve; in most records, active means well fitted curve in the direction sought with a large enough effect; inconclusive means small, poorly fitted or top-dose-only effect, or another doubt; inactive means no such curve, though single readings can be large; an effect the other way counts as inactive or inconclusive.
SMILES,APEX1 inh,Pol iota inh,Pol eta inh,POLK inh,POLB inh,L3MBTL1 block
O=C1NC(=O)/C(=C/c2cccc3ccccc23)S1,n,u,n,n,n,n
CCOc1ccc(CNC(=O)CCCn2nc(C)c3sc4ccccc4c3c2=O)cc1,x,89µM,n,n,n,x
O=C(NCc1ccco1)[C@@H]1CSC2c3ccccc3C(=O)N21 (stereo partly drawn),n,20µM,14.1µM,u,n,x
CCN(CC)c1nc2ccccc2n2cnnc12,n,89µM,n,n,n,n
COc1ccc(C=C2C(=O)c3ccccc3C2=O)cc1O,n,18µM,n,n,n,x
CCOc1ccc2nc(N3CCCC(C(=O)Nc4ccccc4CC)C3)sc2c1 (stereo not drawn),x,n,n,n,n,x
Cc1cc(C)c2nc3nc(C)c(C)cc3c(N)c2c1,n,32µM,n,u,16µM,n
O=C(O)/C=C/c1ccc(S(=O)(=O)NCc2ccco2)cc1,u,n,35.5µM,n,n,n
N#Cc1ccc(/C=N/NC(=S)Nc2ccc(S(=O)(=O)N3CCOCC3)cc2)cc1,n,n,n,n,n,x
COc1ccc(C)cc1NC(=O)NNC(=O)c1cc2ccccc2cc1O,n,n,n,n,79.4µM,x
CC(NC(=O)C(=O)Nc1c2c(nn1-c1ccc(F)cc1)CSC2)c1ccccc1 (stereo not drawn),x,u,n,n,u,x
NC(=O)Cn1c(=O)n(CCC(=O)Nc2ccc(F)cc2)c(=O)c2sccc21,n,n,n,n,n,x
O=C(C[n+]1c(Cl)cc(Cl)c2ccccc21)c1ccccc1,x,n,x,n,x,x
CC1(C)CC(=O)c2cc(C(=O)Nc3cccc4ccccc34)c(=O)[nH]c2C1,x,n,x,n,x,x
CN(C)S(=O)(=O)N(CC(=O)N(Cc1ccccc1)Cc1ccccc1)c1ccccc1,u,u,u,u,22.4µM,x
C=CCCC(=O)N1C[C@H]2CON(C)[C@H]2C[C@H]1c1cccc(N2CCOCC2)c1,x,x,n,x,x,x
CCc1ccc(C(=O)c2cn(Cc3ccccc3)c3cc(OC)c(OC)cc3c2=O)cc1,x,n,n,n,n,x
COc1cc(NC(=O)CNC(=O)Cn2c(C)cc3ccccc3c2=O)cc(OC)c1OC,n,n,n,n,n,x
N#CC1=C(S)N(c2ccccc2)C(c2ccc(-c3cc(Cl)ccc3Cl)o2)NC1=O (stereo not drawn),n,n,n,n,31.6µM,n
O=c1cc(-c2ccc(O)cc2)oc2cc(O)c([C@@H]3O[C@H](CO)[C@@H](O)[C@H](O)[C@H]3O)c(O)c12,n,n,n,n,x,n
COc1cc2nc(N3CCCCC3)nc(NC3CC3)c2cc1OC,x,n,x,n,x,x
CCOC(=O)c1c(C)c(C(=O)NCc2ccco2)c(C)n1CC,n,n,n,n,n,x
CC[C@@H]1[C@H]2CCCC(=O)N3CC[C@@H](C[C@@H]1OC(=O)Nc1ccc4c(c1)OCO4)[C@@H]23,x,n,x,n,x,x
Cc1ccc2oc(-c3cc(NC(=O)c4ncn[nH]4)ccc3O)nc2c1,n,n,44.7µM,n,u,x
CS(=O)(=O)c1ccc(Cl)c(NC(=O)C2CC(=O)N(Cc3ccco3)C2)c1 (stereo not drawn),n,79µM,n,u,x,u
SMILES,APEX1 inh,Pol iota inh,Pol eta inh,POLK inh,POLB inh,L3MBTL1 block
Cc1ccc(NC(=O)Cn2nnc(-c3nc(-c4ccncc4)no3)c2N)cc1,x,n,x,n,n,x
CCOc1nc(Nc2ccc(OC)cc2OC)nc(OCC)n1,n,n,n,n,n,x
CCOc1ccc(NC(=O)c2nc(S(=O)(=O)Cc3ccc(F)cc3)ncc2Cl)cc1,x,n,x,n,x,x
COc1ccc(N=Nc2nc(-c3ccccc3)c(-c3ccccc3)[nH]2)cc1,n,n,n,n,n,15.8µM
CCCC[C@]12Cc3cc(C#N)ccc3C(O1)c1c(c3ccccc3oc1=O)O2,n[12.4 µM],x,x,x,n[22.9 µM],x
O=C1c2cccc3cc([N+](=O)[O-])cc(c23)C(=O)N1/N=C/c1ccc(O)cc1O,u,u,50µM,u,40µM,u
O=S(=O)(Nc1ccc(-c2csc(-c3ccccc3)n2)cc1)c1ccc(F)cc1,n,n,n,n,u,n
CC(=O)Nc1cccc(NC(=S)Nc2cccc(Cl)c2C)c1,n,u,n,n,n,n
CN(C)c1ccc(/C=C/c2ccncc2)cc1,n,n,n,n,n,n[11.4 µM]
Cc1[nH]n(C(N)=S)c(=O)c1N=Nc1cccc(C(F)(F)F)c1,n,n,n,n,n,x
COc1cc2c(cc1OC)C1O[C@](c3ccsc3)(C2)Oc2c1c(=O)oc1ccc(F)cc21,n[12.4 µM],x,x,x,u,x
COCOc1ccc(-c2cc(=O)c3c(OCOC)cc(OCOC)cc3o2)cc1,x,n,n,n,x,x
Cc1ccc(NC(=O)C2CCCN2S(=O)(=O)c2ccc3nc(-c4ccccc4)[nH]c3c2)cc1F (stereo not drawn),x,u,79.4µM,u,u,x
O=C1CC(SC(=S)C2CCCC2=O)C(=O)N1 (stereo not drawn),x,x,7.08µM,x,x,x
O=C(O)CSc1nc(-c2ccc(Cl)cc2)nc2c1oc1ccccc12,n,n,u,n,56µM,n
COc1ccc2c(c1OC)C(=O)OC2N1C(=O)CC[C@H]1C(=O)NCC1CCCO1 (stereo partly drawn),n,n,n,n,n,x
CCOC(=O)C1C(C(=O)OC)=C(CC(C)C)c2ccccc2N1S(=O)(=O)C(F)(F)F (stereo not drawn),n,x,x,n,x,x
CC1(C)C(=O)Nc2ccccc2N1C(=O)CSc1nnc2ccccn12,u,u,u,u,31.6µM,n
COC(CNC(=O)CCCn1nnnc1CN1CCOCC1)c1cccs1 (stereo not drawn),n,n,n,n,n,x
CC(C)c1ccc(NC(=O)c2cccc3c2C(=O)N(C2CCCCC2)C3)cc1,x,n,x,n,n,x
O=C1S/C(=C\C=C\c2ccco2)C(=O)N1c1ccc(O)cc1,n,31.6µM,u,u,7.94µM,15.8µM
COc1ccc(S(=O)(=O)NNC(=O)Cc2csc(C)n2)cc1[N+](=O)[O-],n,50µM,u,u,x,u
O=C(Nc1nnc(SCc2ccc(F)cc2)s1)c1ccc2ncsc2c1,u,3.2µM,n,n,n,u

# From PubChem
